Measured values from the antibiotic and cytotoxicity screens of Wong et al. (2023).
The whole screen tested about 39,000 compounds, of which about 3,300 (8.5%) were called active. This is one part of a sample in which actives are shown more often than they occur.

system: HepG2; test: cytotoxicity call (relative viability < 0.9); settings: 10 µM

Q: Which cytotoxicity call does the source give for `C=CCC[C@@H](Cc1ccc(F)cc1)C(=O)OC[C@@H](Cc1c[nH]c2ccccc12)NC(=O)[C@@H](CC=C)CC(=O)N[C@H](CO)Cc1ccccc1` here?
A: inactive

Q: How did the cytotoxicity call turn out when `C[C@@H]1CCCCO[C@@H](CN(C)C(=O)Cc2ccccc2)[C@@H](C)CN([C@H](C)CO)C(=O)c2cc(NS(=O)(=O)c3ccc(F)cc3)ccc2O1` was run?
A: inactive

Q: For `O=C(C[C@@H]1C[C@@H]2c3cc(NS(=O)(=O)c4ccc(F)cc4)ccc3O[C@@H]2[C@H](CO)O1)NCC(F)(F)F`, which cytotoxicity call is on record?
A: inactive

Q: For `COC(=O)c1c2oc(c1C(=O)OC)C(=O)N[C@H](Cc1ccccc1)Cn1cc(nn1)CNC(=O)[C@@H](Cc1ccccc1)NC(=O)N[C@@H](CO)CC2`, which cytotoxicity call is on record?
A: inactive

Q: `O=C(CCCCCCC(=O)Nc1ccccc1O)N/N=C/[C@H](O)[C@@H](O)[C@H](O[C@@H]1O[C@H](CO)[C@H](O)[C@H](O)[C@H]1O)[C@H](O)CO` was tested. Which cytotoxicity call did it give?
A: inactive

Q: With `COCCOC(=O)N1C(=O)[C@@]2(c3cc(C#CC4(O)CCCCCC4)ccc31)[C@H](c1ccc(OCCO)cc1)N1[C@H](c3ccccc3)[C@H](c3ccccc3)OC(=O)[C@H]1[C@@H]2C(N)=O` as the compound, how does the cytotoxicity call read?
A: inactive

Q: How did the cytotoxicity call turn out when `Cc1ccc(S(=O)(=O)Nc2ccc3c(c2)C(=O)N([C@@H](C)CO)C[C@@H](C)[C@H](CN(C)C(=O)Nc2cccc4ccccc24)OCCCC[C@H](C)O3)cc1` was run?
A: inactive

Q: Which cytotoxicity call does the source give for `C[C@@H]1CCCCO[C@H](CN(C)CC2CCCCC2)[C@H](C)CN([C@@H](C)CO)C(=O)c2cc(NS(=O)(=O)c3ccc(F)cc3)ccc2O1` here?
A: inactive

Q: How did the cytotoxicity call turn out when `C[C@H](CO)N1C[C@H](C)[C@@H](CN(C)Cc2cccc(C(=O)O)c2)Oc2ncc(C#CC(C)(C)O)cc2C1=O` was run?
A: inactive

Q: For `C[C@@H]1CCCCO[C@@H](CN(C)C)[C@@H](C)CN([C@H](C)CO)C(=O)c2cc(NC(=O)Nc3ccc(C(F)(F)F)cc3)ccc2O1`, which cytotoxicity call is on record?
A: active

Q: `Cc1c(NC(=O)c2cc3c(s2)CCCC3)cccc1-c1cn(C)c(=O)c(Nc2ccc([C@H]3C(=O)N(C)CCN3C)cc2)n1` was tested. Which cytotoxicity call did it give?
A: inactive

Q: How did the cytotoxicity call turn out when `COc1ccc2c3c(n(c2c1)C)[C@@H](CO)N(C[C@]13CCN(CC1)C(=O)Nc1cccc(c1)F)C(=O)CN1CCOCC1` was run?
A: inactive

Q: With `COc1ccc([Si](C)(C)[C@@H]2[C@@H](CCn3cc(CCO)nn3)O[C@]3(C(=O)N(Cc4ccc(N5C(=O)c6cccc7cccc5c67)cc4)c4ccccc43)[C@H]2C)cc1` as the compound, how does the cytotoxicity call read?
A: active

Q: Which cytotoxicity call does the source give for `C[C@H](CO)N1C[C@H](C)[C@@H](CN(C)C(=O)Nc2ccc(C(F)(F)F)cc2)Oc2ccc(NC(=O)Cc3cn(C)c4ccccc34)cc2CC1=O` here?
A: inactive

Q: With `O=C(CCCCCNC(=O)OC[C@H]1C(=O)O[C@@H](Cc2ccccc2)[C@H]2[C@H]3C(=CC(=O)[C@@H]3C3CC3)CN21)NO` as the compound, how does the cytotoxicity call read?
A: inactive

Q: How did the cytotoxicity call turn out when `C[C@@H]1CN([C@H](C)CO)C(=O)CCCn2nncc2CO[C@H]1CN(C)S(=O)(=O)c1ccc(Cl)cc1` was run?
A: inactive

Q: How did the cytotoxicity call turn out when `CC(C)C(=O)[C@@H]1C(=O)O[C@@H](c2ccoc2)[C@]2(C)[C@H](O)[C@@H](O)[C@@]34O[C@]5(C)O[C@]3([C@H]12)[C@H](O)[C@@]1(O)[C@H](O)[C@]2(C)C[C@]1(O5)[C@@]4(C)[C@H]2CC(=O)O` was run?
A: active

Q: How did the cytotoxicity call turn out when `Cc1ccc(S(=O)(=O)Nc2cccc3c2O[C@H](CN(C)S(=O)(=O)c2ccccc2)[C@@H](C)CN([C@H](C)CO)C3=O)cc1` was run?
A: inactive

Q: `CC(=O)N1CCC(C(=O)O)CC1` was tested. Which cytotoxicity call did it give?
A: inactive

Q: `C[C@@H]1CN([C@H](C)CO)C(=O)c2cccc(NC(=O)CCCCCC(=O)Nc3ccccc3N)c2O[C@H]1CN(C)Cc1ccc(Oc2ccccc2)cc1` was tested. Which cytotoxicity call did it give?
A: inactive

Q: For `C[C@H](N)C(=O)N[C@@]1(C(=O)O)C[C@@H](Sc2nnc[nH]2)[C@H]2[C@H](C(=O)O)[C@H]21`, which cytotoxicity call is on record?
A: inactive

Q: How did the cytotoxicity call turn out when `COc1ccc(S(=O)(=O)Nc2ccc3c(c2)C(=O)N([C@@H](C)CO)C[C@H](C)[C@@H](CN(C)Cc2ccc(-c4ccccc4)cc2)O3)cc1` was run?
A: active

Q: Which cytotoxicity call does the source give for `COC(=O)[C@@H]1C[C@H](C#N)N[C@@H]1c1ccccn1` here?
A: inactive

Q: Which cytotoxicity call does the source give for `C=CCN1C(=O)[C@]2(O[C@H](CCO)[C@@H]([Si](C)(C)c3ccc(OC)cc3)[C@@H]2C)c2cc(NC(=O)[C@H](C)O)ccc21` here?
A: inactive

Q: `O=C(C[C@@H]1CC[C@H]2[C@@H](COC[C@@H](O)CN2S(=O)(=O)c2ccccc2)O1)N[C@@H]1CCN(Cc2ccccc2)C1` was tested. Which cytotoxicity call did it give?
A: inactive

Q: For `COc1ccc([Si](C)(C)[C@@H]2[C@@H](CC(=O)N(CCO)Cc3ccccc3)O[C@]3(C(=O)N(Cc4cccc(N5CCC5=O)c4)c4ccccc43)[C@H]2C)cc1`, which cytotoxicity call is on record?
A: inactive

Q: How did the cytotoxicity call turn out when `C[C@H](CO)N1C[C@H](C)[C@@H](CN(C)S(=O)(=O)c2ccc(Cl)cc2)Oc2ccc(NC(=O)CCCN(C)C)cc2CC1=O` was run?
A: inactive

Q: `Cc1cc(OCCCS(C)(=O)=O)cc(C)c1-c1cccc(COc2ccc3c(c2)OC[C@H]3CC(=O)O)c1` was tested. Which cytotoxicity call did it give?
A: active

Q: For `CC(C)CC#Cc1ccc2c(c1)O[C@H](CN(C)C(=O)Cc1ccccn1)[C@@H](C)CN([C@H](C)CO)S2(=O)=O`, which cytotoxicity call is on record?
A: inactive

Q: With `Cc1noc(C)c1S(=O)(=O)Nc1ccc2c(c1)C(=O)N([C@H](C)CO)C[C@@H](C)[C@@H](CN(C)Cc1ccc(-c3ccccc3)cc1)O2` as the compound, how does the cytotoxicity call read?
A: inactive

Q: How did the cytotoxicity call turn out when `CN1CCC[C@H](C(=O)O)C1` was run?
A: inactive

Q: With `Cn1cc(CO)cn1` as the compound, how does the cytotoxicity call read?
A: inactive

Q: `Cc1noc(C)c1S(=O)(=O)N(C)C[C@@H]1OCCCC[C@H](C)Oc2ccc(NC(=O)Nc3ccccc3)cc2C(=O)N([C@H](C)CO)C[C@H]1C` was tested. Which cytotoxicity call did it give?
A: active

Q: How did the cytotoxicity call turn out when `COc1ccc(S(=O)(=O)N(C)C[C@@H]2Oc3ccc(NC(=O)Cn4cnnn4)cc3C(=O)N([C@H](C)CO)C[C@H]2C)cc1` was run?
A: inactive

Q: How did the cytotoxicity call turn out when `C[C@H]1CN([C@@H](C)CO)C(=O)Cc2cc(NC(=O)Nc3ccc(C(F)(F)F)cc3)ccc2O[C@@H]1CN(C)C(=O)Nc1ccc2c(c1)OCO2` was run?
A: inactive

Q: `C[C@H]1CN([C@@H](C)CO)C(=O)c2cc(NC(=O)C3CCCCC3)ccc2O[C@@H]1CN(C)Cc1ccc(C(F)(F)F)cc1` was tested. Which cytotoxicity call did it give?
A: inactive

Q: Which cytotoxicity call does the source give for `C[C@H](CO)N1C[C@H](C)[C@@H](CN(C)Cc2ccc(-c3ccccc3)cc2)Oc2ccc(NS(=O)(=O)c3ccc(F)cc3)cc2C1=O` here?
A: active

Q: With `CCC(=O)N[C@H]1CC[C@@H](CC(=O)OC)O[C@@H]1CO` as the compound, how does the cytotoxicity call read?
A: inactive

Q: With `COc1ccc(CN(C)C[C@@H]2OCCCC[C@H](C)Oc3ccc(NC(=O)Nc4ccc(OC)cc4)cc3C(=O)N([C@@H](C)CO)C[C@H]2C)cc1` as the compound, how does the cytotoxicity call read?
A: active

Q: With `C[C@H](CO)N1C[C@H](C)[C@@H](CN(C)Cc2ccc(Oc3ccccc3)cc2)Oc2ccc(NS(=O)(=O)c3ccccc3)cc2C1=O` as the compound, how does the cytotoxicity call read?
A: inactive

Q: With `C[C@@H]1CCCCO[C@@H](CN(C)C(=O)NC2CCCCC2)[C@@H](C)CN([C@@H](C)CO)C(=O)c2cc(NC(=O)Nc3ccc(C(F)(F)F)cc3)ccc2O1` as the compound, how does the cytotoxicity call read?
A: inactive

Q: `Cc1noc(C)c1S(=O)(=O)N(C)C[C@@H]1Oc2ccc(NC(=O)NC3CCCCC3)cc2CC(=O)N([C@@H](C)CO)C[C@H]1C` was tested. Which cytotoxicity call did it give?
A: inactive

Q: For `CS(=O)(=O)N1CCn2cc(Cn3cccn3)nc2C1`, which cytotoxicity call is on record?
A: inactive

Q: For `O=C(C[C@@H]1C[C@@H]2c3cc(NS(=O)(=O)c4ccc(F)cc4)ccc3O[C@@H]2[C@@H](CO)O1)NCc1ccc(Oc2ccccc2)cc1`, which cytotoxicity call is on record?
A: inactive

Q: `Cc1noc(C)c1NC(=O)N(C)C[C@H]1Oc2ccc(NC(=O)Cn3cnnn3)cc2C(=O)N([C@H](C)CO)C[C@@H]1C` was tested. Which cytotoxicity call did it give?
A: inactive

Q: How did the cytotoxicity call turn out when `COCC1=C(C(=O)OC(C)OC(=O)OC(C)C)N2C(=O)C(NC(=O)C(=NOC)c3csc(N)n3)C2SC1` (stereo not given) was run?
A: inactive

Q: How did the cytotoxicity call turn out when `COc1ccc(CC[C@@H](OC(=O)[C@H]2CCCCN2C(=O)Cc2ccccc2)c2cccc(OCC(=O)O)c2)cc1OC` was run?
A: active

Q: `COc1ccc(NC(=O)Nc2ccc3c(c2)C(=O)N([C@@H](C)CO)C[C@@H](C)[C@H](CN(C)C(=O)Nc2cccc4ccccc24)O3)cc1` was tested. Which cytotoxicity call did it give?
A: inactive

Q: With `COc1cccc(S(=O)(=O)N(C)C[C@@H]2Oc3cc(C4=CCCC4)ccc3S(=O)(=O)N([C@H](C)CO)C[C@@H]2C)c1` as the compound, how does the cytotoxicity call read?
A: inactive

Q: Which cytotoxicity call does the source give for `C[C@H]1CN([C@@H](C)CO)C(=O)Cc2cc(N(C)C)ccc2O[C@H]1CN(C)S(=O)(=O)c1ccc(F)cc1` here?
A: inactive

Q: For `COc1ccc(NC(=O)Nc2ccc3c(c2)[C@H]2C[C@H](CC(=O)NCC(F)(F)F)O[C@H](CO)[C@H]2O3)cc1`, which cytotoxicity call is on record?
A: inactive

Q: `C[C@H](CO)N1C[C@H](C)[C@@H](CN(C)Cc2ccccc2)Oc2ccc(NC(=O)Nc3ccc(C(F)(F)F)cc3)cc2CC1=O` was tested. Which cytotoxicity call did it give?
A: active

Q: Which cytotoxicity call does the source give for `COc1cccc(C)c1NC(=O)O[C@H]1[C@H](OC(=O)Nc2ccccc2-c2ccccc2)[C@H](OC(=O)Nc2ccccc2-c2ccccc2)[C@@H](OC)O[C@@H]1CO` here?
A: inactive

Q: With `COCCOC(=O)N1C(=O)[C@@]2(c3cc(C#CCC(C(=O)OC)C(=O)OC)ccc31)[C@H](C(=O)N1CCCCCCC1)[C@H]1C(=O)O[C@H](c3ccccc3)[C@H](c3ccccc3)N1[C@@H]2c1ccc(O)cc1` as the compound, how does the cytotoxicity call read?
A: active

Q: For `CN(C)CCNC(=O)[C@H]1Cn2ccnc2C2(CCN(Cc3nccs3)CC2)O1`, which cytotoxicity call is on record?
A: inactive

Q: With `C[C@@H]1CN([C@H](C)CO)C(=O)c2cc(NC(=O)CCCCCC(=O)Nc3ccccc3N)ccc2O[C@@H]1CN(C)Cc1ccc(Cl)c(Cl)c1` as the compound, how does the cytotoxicity call read?
A: inactive

Q: For `C[C@@H]1CN([C@@H](C)CO)C(=O)c2cccc(NS(=O)(=O)c3ccc(F)cc3)c2O[C@H]1CN(C)Cc1ccc(Cl)c(Cl)c1`, which cytotoxicity call is on record?
A: inactive

Q: How did the cytotoxicity call turn out when `CN(C)c1ccc(C(=C2C=CC(=[N+](C)C)C=C2)c2ccc(N(C)C)cc2)cc1.[Cl-]` was run?
A: active

Q: How did the cytotoxicity call turn out when `C[C@@H]1CCCCO[C@@H](CN(C)Cc2ccc(C(F)(F)F)cc2)[C@H](C)CN([C@H](C)CO)C(=O)c2cc(NC(=O)Cc3ccccc3)ccc2O1` was run?
A: inactive

Q: `C=CC(=O)Nc1cccc(Nc2nc(Nc3ccc(NC4CN(CCF)C4)cc3OC)ncc2C(F)(F)F)c1` was tested. Which cytotoxicity call did it give?
A: active

Q: Which cytotoxicity call does the source give for `C[C@@H]1CN([C@H](C)CO)C(=O)Cc2cc(NC(=O)Nc3ccc(C(F)(F)F)cc3)ccc2O[C@H]1CN(C)C(=O)NC1CCCCC1` here?
A: inactive

Q: For `Cc1ccc(S(=O)(=O)N(C)C[C@H]2Oc3ccc(NS(=O)(=O)c4ccccc4)cc3CC(=O)N([C@H](C)CO)C[C@@H]2C)cc1`, which cytotoxicity call is on record?
A: inactive

Q: For `C[C@H]1CCCCO[C@H](CN(C)Cc2ccc(C(F)(F)F)cc2)[C@@H](C)CN([C@@H](C)CO)C(=O)c2cc(NC(=O)Nc3ccc(F)cc3)ccc2O1`, which cytotoxicity call is on record?
A: active

Q: How did the cytotoxicity call turn out when `COc1cccc(OC)c1C(=O)NN` was run?
A: inactive

Q: Which cytotoxicity call does the source give for `CCCN(CCC)C(=O)C(CCC(=O)O)NC(=O)c1ccccc1` (stereo not given) here?
A: inactive
